{"source": "the supplement of paper PMC10600219", "note": "Where a name gives a salt, the structure may show the parent alone. Over roughly 2,800 compounds, “cell viability relative to vehicle” has its median near 0.98; the lowest 2% begin near 0.45. This is one part of a sample in which the lowest values are shown more often than they occur.", "data": [{"system": "NCI-H2228 alectinib-DTP", "test": "cell viability relative to vehicle (fraction of vehicle); NCI-H2228 is an ALK-positive lung cancer line and DTP means drug-tolerant persister; higher = less growth inhibition", "conditions": "100 nM; treatment time 6 days", "method_in_brief": "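Each value is viability relative to vehicle-treated cells, measured as ATP with the CellTiter-Glo 3D Cell Viability Assay. Parental NCI-H2228 cells and drug-tolerant persisters (1000 nM targeted drug, 13 days) in 384-well plates received the 3114-agent TargetMol anti-cancer compound library at 100 nM, or DMSO, and were read 6 days later.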", "values": [{"smiles": "CC(C)C[C@H](NC(=O)[C@@H](NC(=O)c1cccc(-c2ccccc2)n1)[C@@H](C)O)B(O)O", "note": "[Delanzomib]", "cell viability": 0.301}, {"smiles": "CC(C)C[C@H](NC(=O)[C@@H](O)[C@H](N)Cc1ccccc1)C(=O)O", "note": "[Bestatin hydrochloride]", "cell viability": 1.12}, {"smiles": "CC(C)C[C@H](NC(=O)[C@@H](O)[C@H](N)Cc1ccccc1)C(=O)O", "note": "[Ubenimex]", "cell viability": 1.05}, {"smiles": "CNC(=O)[C@H](Cc1ccccc1)NC(=O)[C@H](CC(C)C)[C@H](CSc1cccs1)C(=O)NO", "note": "[Batimastat]", "cell viability": 1.15}, {"smiles": "CC(C)C[C@H](NC(=O)[C@H](Cc1ccccc1)NC(=O)c1cnccn1)B(O)O", "note": "[Bortezomib]", "cell viability": 0.145}, {"smiles": "CC(C(=O)Nc1cccc(/N=C/c2c(O)ccc3ccccc23)c1)c1ccccc1", "note": "(centres undefined) [Salermide]", "cell viability": 0.89}, {"smiles": "O=C(Nc1ccc(C(O)(C(F)(F)F)C(F)(F)F)cc1)c1ccccc1Cl", "cell viability": 0.929}, {"smiles": "Cn1cc(-c2cnn3c(N)c(Br)c([C@H]4CCCNC4)nc23)cn1", "cell viability": 0.907}, {"smiles": "C/C(=C1/C(=O)Nc2ccc(NC(N)=O)cc21)c1ccc[nH]1", "cell viability": 1.02}, {"smiles": "CSc1cccc(Nc2ncc3cc(-c4c(Cl)cccc4Cl)c(=O)n(C)c3n2)c1", "cell viability": 0.665}, {"smiles": "CCN(CC)CCOc1ccc(Nc2nc(-c3ccccc3NC(=O)CCN3CCN(C)CC3)nc3ccccc23)cc1", "cell viability": 1.16}, {"smiles": "CCN(CC)CCOc1ccc(Nc2ncc3cc(-c4c(Cl)cccc4Cl)c(=O)n(C)c3n2)cc1", "cell viability": 0.445}, {"smiles": "N#Cc1cc2cc(CN3CCC(Nc4ncnc5sc(CC(F)(F)F)cc45)CC3)ccc2[nH]1", "cell viability": 1.04}, {"smiles": "COc1ccc(-c2nc(-c3cc(C(F)(F)F)cc(C(F)(F)F)c3)n(Cc3ccc(C(N)=O)cc3)c2-c2ccc(OC)cc2)cc1", "note": "[Apoptozole]", "cell viability": 0.817}, {"smiles": "COc1cc2c(Oc3ccc(NC(=O)C4(C(=O)Nc5ccc(F)cc5)CC4)cc3F)ccnc2cc1OCCCN1CCOCC1", "note": "[Foretinib]", "cell viability": 0.882}, {"smiles": "COc1cc2ncnc(Nc3ccc(F)c(Cl)c3)c2cc1OCCCN1CCOCC1", "note": "[Gefitinib]", "cell viability": 0.881}, {"smiles": "COc1c(OCCCN2CCOCC2)ccc2c1N=C(NC(=O)c1cnc(N)nc1)N1CCN=C21", "note": "[Copanlisib]", "cell viability": 0.38}, {"smiles": "Cc1cc(C)c(S(=O)(=O)N(CCc2cccc(Br)c2)Cc2ccc(-c3cccc(S(C)(=O)=O)c3)cc2)c(C)c1", "cell viability": 1.12}, {"smiles": "N#C/C(=C/c1ccc(O)c(O)c1)C(=O)N1CCc2ccccc21", "note": "[Tyrphostin AG 528]", "cell viability": 1.03}, {"smiles": "COc1ccc(C=C(C#N)c2cccnc2)cc1OC", "cell viability": 0.956}, {"smiles": "COc1ccc2c3n(c(=NC(=O)c4cccnc4)nc2c1OC)CCN3", "cell viability": 0.447}, {"smiles": "CCc1nc2c(C)cc(N3CCN(CC(=O)N4CC(O)C4)CC3)cn2c1N(C)c1nc(-c2ccc(F)cc2)c(C#N)s1", "cell viability": 1.02}, {"smiles": "CN1CCN(Cc2ccc(Nc3ncc(Cl)c(Nc4ccccc4S(=O)(=O)N(C)C)n3)cc2)CC1", "cell viability": 0.122}, {"smiles": "CNS(=O)(=O)c1ccccc1Nc1nc(Nc2ccc(N3CCN(C)CC3)cc2OC)ncc1Cl", "note": "[ALK inhibitor 2]", "cell viability": 1}, {"smiles": "COc1cc(N2CCC(N3CCN(C)CC3)CC2)ccc1Nc1ncc(Cl)c(Nc2ccccc2S(=O)(=O)C(C)C)n1", "cell viability": 0.942}, {"smiles": "CC/C(=C(/c1ccc(O)cc1)c1ccc(OCCNC)cc1)c1ccccc1", "note": "[Endoxifen E-isomer hydrochloride]", "cell viability": 1.12}, {"smiles": "CN1C(N)=N[C@](C)(c2cc(NC(=O)c3ccc(F)cn3)ccc2F)CS1(=O)=O", "note": "[Verubecestat]", "cell viability": 0.969}, {"smiles": "Cn1cc(C[C@@H](N)C(=O)O)c2ccccc21", "note": "[Indoximod]", "cell viability": 1.14}, {"smiles": "CN1CCc2c(c3ccccc3n2Cc2ccc(C(=O)NO)cc2)C1", "note": "[Tubastatin A HCl]", "cell viability": 0.892}, {"smiles": "Cn1cc(CNCC2CCN(c3ncc(C(=O)NO)cn3)CC2)c2ccccc21", "note": "[Quisinostat]", "cell viability": 0.358}, {"smiles": "CC(=O)OCC1=CO[C@@H](OC(=O)CC(C)C)[C@H]2C1=C[C@H](OC(=O)CC(C)(C)OC(C)=O)[C@]21CO1", "note": "[Acevaltrate]", "cell viability": 1.13}, {"smiles": "Cc1cc([N+](=O)[O-])c(NS(=O)(=O)c2cccc(C(=O)O)c2)cc1-c1cccnc1", "note": "[Alofanib]", "cell viability": 0.978}, {"smiles": "O=P(O)(O)O[C@H]1[C@H](OP(=O)(O)O)[C@@H](OP(=O)(O)O)[C@H](OP(=O)(O)O)[C@@H](OP(=O)(O)O)[C@H]1OP(=O)(O)O", "note": "[Phytic acid]", "cell viability": 1.13}, {"smiles": "COC(=O)Nc1ccc(-c2nc(N3CCOCC3)c3cnn(C4CCN(C(=O)OC)CC4)c3n2)cc1", "cell viability": 0.855}, {"smiles": "CCNC(=O)Nc1ccc(-c2nc(N3CCOC[C@@H]3C)c3c(n2)C(C)(C)S(=O)(=O)C3)cc1", "cell viability": 0.508}, {"smiles": "CN(C)C1CCN(C(=O)c2ccc(NC(=O)Nc3ccc(-c4nc(N5CCOCC5)nc(N5CCOCC5)n4)cc3)cc2)CC1", "note": "[Gedatolisib]", "cell viability": 0.385}, {"smiles": "O=C(Nc1ncc([N+](=O)[O-])s1)c1ccccc1O", "note": "[Tizoxanide]", "cell viability": 0.88}, {"smiles": "COC(=O)C[C@](O)(CCCC(C)(C)O)C(=O)O[C@@H]1C(OC)=C[C@]23CCCN2CCc2cc4c(cc2[C@H]13)OCO4", "note": "[Homoharringtonine]", "cell viability": 0.2}, {"smiles": "O=C(O)COc1ccc(Br)cc1/C=C1\\SC(=S)N(Cc2cccnc2)C1=O", "note": "[Skp2 Inhibitor C1]", "cell viability": 1.08}, {"smiles": "CC(C)=CCc1cc2c(cc1O)O[C@H](c1ccc(O)cc1)CC2=O", "note": "[Bavachin]", "cell viability": 1.01}, {"smiles": "CC(C)(C)c1cc(NC(=O)Nc2ccc(Oc3ccnc4[nH]c(=O)cnc34)cc2F)n(-c2ccccc2)n1", "cell viability": 1.12}, {"smiles": "O=C(/C=C/c1cccnc1)NCCCCC1CCN(C(=O)c2ccccc2)CC1", "cell viability": 0.452}, {"smiles": "Nc1ccc(/C=C/C(=O)NCc2cc3cc(-c4ccc(C(=O)N5CCC(F)(F)CC5)cc4)cc(-c4ccc(F)cc4)c3o2)cn1", "cell viability": 1.25}, {"smiles": "Nc1cc(F)ccc1NC(=O)c1ccc(CNC(=O)/C=C/c2cccnc2)cc1", "note": "[Chidamide]", "cell viability": 0.775}, {"smiles": "c1ccc(-c2oc3ncnc(NC[C@@H]4CCCO4)c3c2-c2ccccc2)cc1", "cell viability": 1.06}, {"smiles": "COC1=CC(=O)c2ccccc2C1=O", "note": "[2-Methoxynaphthoquinone]", "cell viability": 1.06}, {"smiles": "COc1ccc(-c2cc3c(C)nc(N)nc3n([C@H]3CC[C@H](OCCO)CC3)c2=O)cn1", "cell viability": 0.398}, {"smiles": "COc1cccc(-c2cc(F)ccc2[C@H]2Cc3nc(N)nc(C)c3C(=O)N2)n1", "cell viability": 0.502}, {"smiles": "CCn1c(=O)c(-c2cc[nH]n2)cc2c(C)nc(N)nc21", "note": "[Voxtalisib]", "cell viability": 0.86}]}]}
